# The list is not random: actives were taken first. Their share in the collection is about 1.5%.
# HGIII-sPLA2 inh: human group III sPLA2 inhibitors, primary screen, biochemical, QFRET, BODIPY PC-A2 liposome substrate | Group 3 secretory phospholipase A2 (Homo sapiens), Q9NZ20 | QFRET BODIPY PC-A2 liposome hydrolysis, fluorescence | inhibition, % at 12.2 µM | hit rate 0.56% among 370,000 | AID 743126, 2013;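 active means inhibition above mean plus 3 SD of compounds lying within the high and low control bounds, cut at about 19% in these data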;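 further: 0% = median of test compound wells and 100% = no enzyme DMSO wells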
# AI-2 QS mod: Vibrio harveyi AI-2 quorum sensing modulators, primary screen, JMH597 strain, luminescence/OD600 ratio | Vibrio harveyi JMH597 AI-2 luminescence/OD600 ratio, 9 h; active compounds read low; strain lacks LuxN and CqsS sensors; 0 = neutral-control median | hit rate 0.4% among 300,000 | activity change, % at 7.5 µM | AID 2094, 2009; in the data active means activity change below about -75%, passing the limit was not always enough;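 further: luminescence divided by OD600 gain over 9 h not by final OD600 alone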
# Rin1-Abl PPI inh: inhibitors of Rin1-Abl protein binding, primary screen, biochemical, TR-FRET; Tyrosine-protein kinase ABL1 (Homo sapiens) + Ras and Rab interactor 1 (Homo sapiens), …; inhibition, % at 7.35 µM; hit rate 0.4% among 360,000; in the data active means inhibition above about 5%, passing the limit was not always enough
# ARNT TACC3 PPI: disruptors of ARNT/TACC3 protein interaction, primary screen, biochemical, AlphaScreen, single concentration; inhibition, % at 9.99 µM; AlphaScreen His-ARNT PAS-B/GST-TACC3 binding, luminescence; TACC3 fragment carries E629A point mutation; Transforming acidic coiled-coil-containing protein 3 (Homo sapiens), Q9Y6A5; AID 623870, 2012; hit rate 0.66% among 390,000;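 active means mean inhibition of replicates at least 50% and at least half of replicates each reaching 50%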;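 further: 0% = complete ARNT plus TACC3 wells and 100% = ARNT alone without TACC3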
# * hit, by the source's call; . = no result given.
SMILES,HGIII-sPLA2 inh,AI-2 QS mod,Rin1-Abl PPI inh,ARNT TACC3 PPI
CC(C)(C)NC(=O)C(c1ccc(-c2ccccc2)cc1)n1c(=O)c(-c2ccco2)nc2ccccc21 (stereo not drawn),3,.,.,.
COc1ccc(NC(=O)Nc2ccc3c(c2)C(=O)N([C@@H](C)CO)C[C@@H](C)[C@@H](CN(C)Cc2ccc(C(=O)O)cc2)OCCCC[C@@H](C)O3)cc1,.,.,.,-21
O=C(C1CCC1)N1CC[C@@H]2[C@H](CO)Nc3ccc(C#Cc4cccc(F)c4)cc3[C@@H]21,.,.,.,7
Cc1cc(C)nc(N(C#N)Cc2ccc([N+](=O)[O-])cc2)n1,-1,23,-1,15
Nc1ccc(Cn2ccc3c4c(N)nc(N)nc4ccc32)cc1,22*,.,-10,-5
S=C(NCc1ccc2c(c1)OCO2)NCc1ccc2c(c1)OCO2,8,-9,1,2
CCOC(=O)C1CCN(Cc2ccc(O)c3ncccc23)CC1,1,8,4,69*
CCOC(=O)C1CCN(c2nc(N)c3c(N)nc(SCC(=O)O)cc3c2C#N)CC1,1,65,-1,52*
CC(=NNc1nc2ccccc2s1)c1ccncn1,6,.,1,70*
COC(=O)c1ccc(NC(=O)CSc2nc3cccnc3n2C)cc1,-1,3,1,-3
C=CC[C@@]1(C(=O)N2CCCCC2)N=C(c2ccc(OCCCO)cc2)O[C@@H]1c1ccccc1,.,.,.,18
Cc1cc(/C=N/n2c(COc3ccccc3)nc3ccccc3c2=O)c(O)c([N+](=O)[O-])c1,39*,-12,-2,17
COc1ccccc1-c1nnc(NC(=O)c2ccc(S(=O)(=O)N(C)C)cc2)o1,-2,5,0,57*
C[C@@H]1CN([C@@H](C)CO)S(=O)(=O)c2ccc(-c3cccc(C(=O)N(C)C)c3)cc2O[C@@H]1CN(C)C(=O)Cc1ccccn1,.,.,.,0
O=C(N/N=C/c1cccc2cccnc12)c1ccccc1O,-6,-17,-3,72*
C[C@@H]1CN([C@@H](C)CO)C(=O)Cc2cc(NS(=O)(=O)c3cccs3)ccc2O[C@@H]1CN(C)C(=O)NC1CCCCC1,.,.,.,-19
Cc1ccccc1OCC(=O)Nc1ccc(S(=O)(=O)N2CCCC2)cc1,-7,-79*,5,2
O=C(N/N=C\c1cccc([N+](=O)[O-])c1O)C1COc2ccccc2O1 (stereo not drawn),-1,1,-5,63*
COc1cccc(/C=N/NC(=O)C(C)n2nc(C)c([N+](=O)[O-])c2C)c1O (stereo not drawn),-19,4,-1,88*
O=C1C(=C(O)c2ccccc2)C(=O)c2ccccc21,4,35,13*,-3
Cc1nc2ccc(C(=O)N/N=C/c3cc([N+](=O)[O-])ccc3O)cc2[nH]1,-9,44,-4,14
Cc1cc(-n2c(=S)sc3c(=O)n(-c4ccc(F)cc4)c(SCC(=O)O)nc32)ccc1Cl,-34,3,2,22*
CC(C)CC#Cc1cnc2c(c1)C(=O)N([C@@H](C)CO)C[C@@H](C)[C@@H](CN(C)C(=O)c1ccc3c(c1)OCO3)O2,.,.,.,2
COc1cc(/C=N/Nc2nncn2/N=C/c2ccc(O)c(OC)c2)ccc1O,4,17,4,51*
Cn1c2ccccc2c2nnc(SCC(=O)Nc3cccc(C(=O)O)c3)nc21,-4,17,1,47*
SMILES,HGIII-sPLA2 inh,AI-2 QS mod,Rin1-Abl PPI inh,ARNT TACC3 PPI
COc1ccc(-c2ccc3c(c2)[C@H]2[C@H](CCN2S(=O)(=O)c2ccc(OC)cc2)[C@@H](CO)N3)cc1,.,.,.,3
C[C@@H]1CCCCO[C@H](CN(C)Cc2ccncc2)[C@@H](C)CN([C@H](C)CO)C(=O)c2cc(NC(=O)Nc3ccccc3)ccc2O1,.,.,.,-13
Cc1cc(C(=O)OCC(=O)Nc2cccc(S(=O)(=O)N(C)C)c2)c(C)o1,-13,-89*,-1,-3
CC(C)CC#Cc1ccc2c(c1)O[C@@H](CN(C)C(=O)c1ccccc1F)[C@H](C)CN([C@@H](C)CO)S2(=O)=O,.,.,.,-4
C[C@@H]1CCCCO[C@H](CN(C)C)[C@@H](C)CN([C@@H](C)CO)C(=O)c2cc(NC(=O)Cc3ccccc3)ccc2O1,.,.,.,-3
C[C@H]1CN([C@@H](C)CO)C(=O)c2cc(C#CCN(C)C)cnc2O[C@H]1CN(C)Cc1cccc(F)c1,.,.,.,-2

# Compound activity (PubChem)
